Targets with a hit are over-represented here; the source holds about 7,900 in all. About 0.6% of all pairs of compound and target were hits. Unmarked numbers belong to inactive results.

Sequence of UniProt P13498 (P13498 whole entry, looked up): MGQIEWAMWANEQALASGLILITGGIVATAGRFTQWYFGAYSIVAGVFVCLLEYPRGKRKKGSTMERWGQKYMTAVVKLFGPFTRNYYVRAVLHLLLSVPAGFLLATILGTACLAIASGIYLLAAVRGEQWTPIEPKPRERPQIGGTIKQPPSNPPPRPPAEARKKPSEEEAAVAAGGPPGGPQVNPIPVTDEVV
Sequence of UniProt Q9UBM7 (Q9UBM7 whole entry, looked up): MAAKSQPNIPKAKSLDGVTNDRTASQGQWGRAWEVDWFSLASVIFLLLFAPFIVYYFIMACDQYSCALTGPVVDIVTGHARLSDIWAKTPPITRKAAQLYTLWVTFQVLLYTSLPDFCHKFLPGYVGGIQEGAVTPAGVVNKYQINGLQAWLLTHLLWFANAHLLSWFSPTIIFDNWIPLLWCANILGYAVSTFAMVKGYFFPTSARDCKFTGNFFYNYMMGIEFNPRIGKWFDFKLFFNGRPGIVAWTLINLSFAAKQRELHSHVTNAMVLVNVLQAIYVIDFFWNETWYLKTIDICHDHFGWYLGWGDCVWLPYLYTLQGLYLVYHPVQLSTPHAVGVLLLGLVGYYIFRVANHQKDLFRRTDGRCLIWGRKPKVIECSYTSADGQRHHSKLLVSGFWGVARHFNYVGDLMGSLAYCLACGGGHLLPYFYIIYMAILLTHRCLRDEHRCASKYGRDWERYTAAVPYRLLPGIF
Sequence of UniProt O94905 (O94905 whole entry, looked up): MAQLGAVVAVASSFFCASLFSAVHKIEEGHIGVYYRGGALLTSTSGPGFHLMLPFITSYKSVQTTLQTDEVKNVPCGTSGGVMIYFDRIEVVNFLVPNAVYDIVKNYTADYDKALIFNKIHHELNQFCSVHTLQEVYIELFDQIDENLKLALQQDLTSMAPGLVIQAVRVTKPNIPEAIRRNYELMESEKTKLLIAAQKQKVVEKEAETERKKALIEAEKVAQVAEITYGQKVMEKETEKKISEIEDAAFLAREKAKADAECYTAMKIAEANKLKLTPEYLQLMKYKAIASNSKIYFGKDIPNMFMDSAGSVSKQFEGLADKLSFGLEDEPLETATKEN
Sequence of UniProt Q15392 (Q15392 whole entry, looked up): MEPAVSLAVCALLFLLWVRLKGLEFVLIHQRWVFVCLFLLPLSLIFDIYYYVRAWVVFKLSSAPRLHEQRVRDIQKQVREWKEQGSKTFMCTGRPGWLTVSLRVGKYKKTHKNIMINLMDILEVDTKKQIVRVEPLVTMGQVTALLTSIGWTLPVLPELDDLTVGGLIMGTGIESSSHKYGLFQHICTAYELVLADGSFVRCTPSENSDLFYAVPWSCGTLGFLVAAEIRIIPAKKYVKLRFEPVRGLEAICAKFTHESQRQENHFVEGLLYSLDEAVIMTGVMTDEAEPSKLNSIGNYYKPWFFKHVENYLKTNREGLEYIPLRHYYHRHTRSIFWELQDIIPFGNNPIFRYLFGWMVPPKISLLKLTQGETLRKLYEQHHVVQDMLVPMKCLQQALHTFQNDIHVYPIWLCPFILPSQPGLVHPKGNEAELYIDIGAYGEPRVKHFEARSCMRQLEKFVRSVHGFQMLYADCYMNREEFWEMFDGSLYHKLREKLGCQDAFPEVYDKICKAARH
Sequence of UniProt O60888 (O60888 whole entry, looked up): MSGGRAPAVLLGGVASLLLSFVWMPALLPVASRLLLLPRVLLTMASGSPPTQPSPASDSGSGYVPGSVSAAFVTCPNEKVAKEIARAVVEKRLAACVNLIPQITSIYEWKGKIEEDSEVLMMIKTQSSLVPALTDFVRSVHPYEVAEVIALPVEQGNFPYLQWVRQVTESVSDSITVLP
Sequence of UniProt Q8N128 (Q8N128 whole entry, looked up): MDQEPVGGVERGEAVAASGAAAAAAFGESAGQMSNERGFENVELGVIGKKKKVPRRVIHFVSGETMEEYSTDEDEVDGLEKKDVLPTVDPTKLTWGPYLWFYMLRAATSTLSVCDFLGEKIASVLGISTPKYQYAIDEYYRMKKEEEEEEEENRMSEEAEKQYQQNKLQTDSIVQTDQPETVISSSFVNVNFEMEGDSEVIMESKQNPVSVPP
Sequence of UniProt Q9H773 (Q9H773 whole entry, looked up): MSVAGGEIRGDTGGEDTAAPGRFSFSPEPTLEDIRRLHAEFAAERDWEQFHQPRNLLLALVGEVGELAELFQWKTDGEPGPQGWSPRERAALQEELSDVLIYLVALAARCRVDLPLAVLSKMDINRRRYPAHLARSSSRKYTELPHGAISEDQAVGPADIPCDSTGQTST
Sequence of UniProt Q58WW2 (Q58WW2 whole entry, looked up): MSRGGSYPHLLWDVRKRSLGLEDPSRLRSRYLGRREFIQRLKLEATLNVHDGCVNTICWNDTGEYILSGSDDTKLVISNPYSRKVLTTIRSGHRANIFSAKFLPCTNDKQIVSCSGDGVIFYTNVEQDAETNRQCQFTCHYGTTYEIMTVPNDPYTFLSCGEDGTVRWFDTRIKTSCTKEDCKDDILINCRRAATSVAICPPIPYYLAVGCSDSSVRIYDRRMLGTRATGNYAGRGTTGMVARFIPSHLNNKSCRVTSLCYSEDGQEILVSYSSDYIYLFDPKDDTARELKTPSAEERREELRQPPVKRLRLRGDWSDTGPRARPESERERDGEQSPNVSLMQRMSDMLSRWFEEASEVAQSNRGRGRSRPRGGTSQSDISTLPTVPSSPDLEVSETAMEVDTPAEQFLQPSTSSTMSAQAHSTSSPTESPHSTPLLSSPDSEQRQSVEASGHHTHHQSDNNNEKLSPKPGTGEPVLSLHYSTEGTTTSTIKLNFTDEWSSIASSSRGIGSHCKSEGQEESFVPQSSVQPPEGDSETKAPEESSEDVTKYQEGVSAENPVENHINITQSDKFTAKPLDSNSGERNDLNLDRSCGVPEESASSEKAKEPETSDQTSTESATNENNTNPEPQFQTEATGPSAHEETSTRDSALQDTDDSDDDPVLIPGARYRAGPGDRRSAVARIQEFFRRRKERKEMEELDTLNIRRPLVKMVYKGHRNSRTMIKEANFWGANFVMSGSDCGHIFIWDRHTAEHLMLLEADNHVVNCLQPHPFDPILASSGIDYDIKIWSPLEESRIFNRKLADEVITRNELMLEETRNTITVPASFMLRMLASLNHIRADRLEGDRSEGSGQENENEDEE
Sequence of UniProt Q9UK59 (Q9UK59 whole entry, looked up): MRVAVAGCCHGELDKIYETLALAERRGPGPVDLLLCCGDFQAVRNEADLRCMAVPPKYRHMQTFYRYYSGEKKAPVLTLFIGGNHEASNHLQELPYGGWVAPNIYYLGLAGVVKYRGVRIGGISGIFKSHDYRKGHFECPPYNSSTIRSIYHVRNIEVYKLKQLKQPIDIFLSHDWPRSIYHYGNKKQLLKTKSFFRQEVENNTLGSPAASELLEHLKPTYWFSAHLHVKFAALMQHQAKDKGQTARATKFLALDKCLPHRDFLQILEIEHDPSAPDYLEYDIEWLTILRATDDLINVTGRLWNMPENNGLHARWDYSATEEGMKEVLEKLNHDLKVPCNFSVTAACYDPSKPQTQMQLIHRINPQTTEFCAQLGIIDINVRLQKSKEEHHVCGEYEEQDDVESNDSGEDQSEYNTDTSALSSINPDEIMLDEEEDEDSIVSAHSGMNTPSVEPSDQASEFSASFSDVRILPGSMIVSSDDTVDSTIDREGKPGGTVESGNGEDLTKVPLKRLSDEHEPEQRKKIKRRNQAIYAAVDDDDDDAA
Sequence of UniProt Q6IAN0 (Q6IAN0 whole entry, looked up): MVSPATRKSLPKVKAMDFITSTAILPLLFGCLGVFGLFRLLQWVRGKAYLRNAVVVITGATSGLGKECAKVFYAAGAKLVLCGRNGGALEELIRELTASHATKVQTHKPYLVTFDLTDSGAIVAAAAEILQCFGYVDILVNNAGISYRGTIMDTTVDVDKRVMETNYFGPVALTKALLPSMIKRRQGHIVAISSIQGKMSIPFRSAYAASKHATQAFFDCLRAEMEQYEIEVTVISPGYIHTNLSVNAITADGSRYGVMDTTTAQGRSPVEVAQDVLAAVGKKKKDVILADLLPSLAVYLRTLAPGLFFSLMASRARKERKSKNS
Sequence of UniProt Q9NXW2 (Q9NXW2 whole entry, looked up): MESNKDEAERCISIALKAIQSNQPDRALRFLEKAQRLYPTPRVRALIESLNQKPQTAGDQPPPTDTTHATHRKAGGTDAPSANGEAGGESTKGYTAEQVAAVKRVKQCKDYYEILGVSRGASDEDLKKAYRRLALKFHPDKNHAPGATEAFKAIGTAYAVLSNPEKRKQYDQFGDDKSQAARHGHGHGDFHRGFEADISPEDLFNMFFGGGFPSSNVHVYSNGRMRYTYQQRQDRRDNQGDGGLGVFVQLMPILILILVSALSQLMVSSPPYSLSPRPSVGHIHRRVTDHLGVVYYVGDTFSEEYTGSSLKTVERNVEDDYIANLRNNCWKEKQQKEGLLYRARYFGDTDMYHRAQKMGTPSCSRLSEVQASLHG
Sequence of UniProt O00471 (O00471 whole entry, looked up): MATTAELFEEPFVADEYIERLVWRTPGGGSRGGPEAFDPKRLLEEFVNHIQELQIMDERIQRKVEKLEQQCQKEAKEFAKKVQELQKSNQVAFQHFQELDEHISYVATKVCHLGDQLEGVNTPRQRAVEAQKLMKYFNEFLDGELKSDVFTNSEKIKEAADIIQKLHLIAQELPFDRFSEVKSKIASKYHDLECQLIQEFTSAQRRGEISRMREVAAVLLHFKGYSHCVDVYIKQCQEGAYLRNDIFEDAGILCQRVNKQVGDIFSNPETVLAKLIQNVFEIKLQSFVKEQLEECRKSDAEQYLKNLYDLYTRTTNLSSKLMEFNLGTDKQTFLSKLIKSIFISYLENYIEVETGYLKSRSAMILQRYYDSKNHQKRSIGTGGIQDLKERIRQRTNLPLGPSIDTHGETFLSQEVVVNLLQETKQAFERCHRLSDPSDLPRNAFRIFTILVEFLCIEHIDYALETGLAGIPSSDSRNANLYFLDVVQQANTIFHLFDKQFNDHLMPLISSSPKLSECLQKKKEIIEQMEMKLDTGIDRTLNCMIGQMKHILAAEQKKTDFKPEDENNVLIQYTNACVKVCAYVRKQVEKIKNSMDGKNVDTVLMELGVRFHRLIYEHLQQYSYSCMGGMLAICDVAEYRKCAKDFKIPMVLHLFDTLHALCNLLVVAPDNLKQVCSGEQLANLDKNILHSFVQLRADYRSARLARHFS

Compound in this assay: COc1cc2nc(-c3cc(F)ccc3O)nc(N[C@@H]3CNC[C@H]3C(C)(C)O)c2cc1OC
As to the kind of experiment: log2 fold change, soluble protein after heating vs DMSO (PISA); higher = thermal stabilisation; K562 cells, 10 uM, 30 min; active = over 0.2 and 3.5 SD of the protein, either way, in both replicates (recomputed). An outline of the steps:
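Thermal stability values are relative to control samples and come from duplicates. They are expressed as log2 fold changes. For measurement, K562 cells (2×10^6 cells/mL) received 10 μM compound for 30 min, and aliquots were heated for 3 min over 48°C-58°C, pooled, and extracted at 4°C in PBS with 0.5% NP-40. Soluble protein, the supernatant after 21,000xg for 90 min, was quantified by TMTpro 16plex LC-MS/MS with equalised channel sums.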
For DNAJB12 (UniProt Q9NXW2), the log2 fold change is 0.023.
Take DHFR (UniProt P00374): the log2 fold change is 0.109.
The value for DFFB (UniProt O76075) was 0.06.
The value for EXOC5 (UniProt O00471) was 0.123; that for DCTPP1 (UniProt Q9H773) was -0.091.
The value for DHX40 (UniProt Q8IX18) was -0.019.
As for EOGT (UniProt Q5NDL2), the log2 fold change was 0.056.
The figure for DHCR7 (UniProt Q9UBM7) is 0.101.
The figure for CUTA isoform 2 (UniProt O60888) is -0.225.
The value for ERLIN1 (UniProt O75477) was -0.075; that for EXOC1 (UniProt Q9NV70) was 0.131; that for CUX1 isoform 2 (UniProt Q13948) was -0.062.
Consider DNM2 (UniProt P50570), for which the log2 fold change is 0.099.
The figure for DHRS7B (UniProt Q6IAN0) is 0.335 (active); for DIP2A (UniProt Q14689) it is -0.098.
For the target FAM114A2 (UniProt Q9NRY5), the log2 fold change is -0.093.
The value for FAF2 (UniProt Q96CS3) was -0.011; that for ECH1 (UniProt Q13011) was 0.045.
The value for DDOST (UniProt P39656) was 0.003.
The value for DCAF6 isoform 3 (UniProt Q58WW2) was -0.023.
Turning to DHCR24 (UniProt Q15392), the log2 fold change was 0.047.
For DNAH11 (UniProt Q96DT5), the log2 fold change was -0.137.
The value for DCAF13 (UniProt Q9NV06) was -0.047; that for CYBA (UniProt P13498) was -0.171; that for FADS1, A0A0A0MR51 was -0.111.
The value for DPP8 (UniProt Q6V1X1) was 0.041.
In the case of DDB1 (UniProt Q16531), the log2 fold change was 0.006.
The figure for CUX1 isoform 3 (UniProt P39880) is -0.024; for EHBP1L1 (UniProt Q8N3D4) it is 0.119; for EXOC7 (UniProt Q9UPT5) it is 0.149.
As for DHX36 (UniProt Q9H2U1), the log2 fold change was 0.017.
The figure for DBR1 (UniProt Q9UK59) is 0.017; for ERLIN2 (UniProt O94905) it is -0.143.
The figure for DAG1 (UniProt Q14118) is 0.105; for EFL1 (UniProt Q7Z2Z2) it is 0.042.
The value for DHRS3 (UniProt O75911) was 0.031.
In the case of FAM160B1 (UniProt Q5W0V3), the log2 fold change was -0.092.
The value for EHD2 (UniProt Q9NZN4) was 0.092; that for DTWD1 (UniProt Q8N5C7) was 0.078.
The value for FAM177A1 isoform 2 (UniProt Q8N128) was -0.291 (active).
